The structures appear in SMILES notation. Results with a measured potency or affinity are listed apart. Unmarked numbers belong to inactive results. The rule behind the calls is not given here.

The test has as its system Ras-related protein Rab-7a (dog), GTP binding. Description: Rab7 GTP binding inhibitors, potency, dose response, biochemical, wildtype, multiplex bead flow cytometry (AID 1336). The settings on record: bead-based flow cytometry, fluorescent GTP binding to Rab7; series mostly up to 100 µM; GTP binding, % of control: at the top concentration. On the technique in general: Flow cytometry measures light scatter and fluorescence of single cells or particles in a stream.
With `O=C(O)c1c(C(F)(F)F)ccnc1SCc1ccccc1`, the “GTP binding, % of control” value is 97.9%.

With `Cc1cc(C)n2nc(C(=O)N3CCCC(CNS(=O)(=O)c4cccs4)C3)cc2n1` (configuration not stated), the “GTP binding, % of control” value is 78.8%.

`CCC(C)C(=O)Nc1ccc(OC)cc1OC` (configuration not stated): the “GTP binding, % of control” value was 66.6%.

`Cc1ccc(-n2nc3c(SCCN4CCOCC4)nnc(C)c3c2C)cc1`: the “GTP binding, % of control” value was 58.3%.

Turning to `CCCCCn1nc(C(=O)OCC(=O)c2c(N)n(C)c(=O)n(C)c2=O)c2ccccc2c1=O`, the “GTP binding, % of control” value was 90.2%.

Turning to `COCCCNc1nc(=S)[nH]c2cc(OC)c(OC)cc12`, the “GTP binding, % of control” value is 62.1%.

Turning to `COc1ccccc1Oc1ccccc1C(=O)O`, the “GTP binding, % of control” value is 81.1%.

In the case of `Cc1nn(CCc2nn[nH]n2)c2nc(-c3ccc(C4CCCCC4)cc3)cc(C(F)(F)F)c12`, the “GTP binding, % of control” value is 70.6%.

In the case of `O=c1c2ccc([N+](=O)[O-])cc2ncn1CCOc1ccccc1`, the “GTP binding, % of control” value is 86.2%.

In the case of `CSc1nnc(-c2cc(Br)ccc2N=Cc2c(C)[nH]n(-c3ccccc3)c2=O)c(=O)[nH]1`, the “GTP binding, % of control” value was 64.5%.

With `Cc1ccc(N=Nc2c(N)[nH]n3c(=O)cc(C)nc23)cc1`, the “GTP binding, % of control” value is 60.2%.

For the molecule `O=C(N/N=C/c1c(O)n(Cc2ccccc2)c(=O)c2ccccc12)c1cccnc1`, the “GTP binding, % of control” value is 73.2%.

As for `CCn1cc(C(=O)OCC(=O)c2cc(C)n(-c3cccc(C(F)(F)F)c3)c2C)c(=O)c2ccc(C)nc21`, the “GTP binding, % of control” value is 60.3%.

Turning to `Cc1sc2ncnc(N/N=C/c3ccc(O)cc3)c2c1C`, the “GTP binding, % of control” value was 80.2%.

In the case of `O=c1[nH]c2ccc(S(=O)(=O)NCc3ccccc3)cc2[nH]1`, the “GTP binding, % of control” value is 80.6%.

For the molecule `CCc1ccc(Cn2nnc(C(=O)O)c2C(=O)O)cc1`, the “GTP binding, % of control” value was 62.3%.

Take `Cc1cc(NS(=O)(=O)c2ccc(NC(=O)c3cc4c(=O)n5ccccc5nc4s3)cc2)nc(C)n1`: the “GTP binding, % of control” value was 82.2%.

These data come from PubChem BioAssay.
